Hits are enriched below; roughly 1.1% of the tested compounds scored in any of these assays.
BJeLR lethal: BJeLR cell viability loss | 300,000 compounds, 0.17% hits | AID 1554 | inhibition, % (test concentration not listed) | BJeLR (HRASV12) viability, CellTiter-Glo ATP luminescence, 48 h; in the data active = inhibition above about 50%; inconclusive = no clear call, values can overlap the other calls
Mtb BioA inh: blocks M. tuberculosis BioA enzyme activity | purified M. tuberculosis BioA enzyme, plate reader | inhibition, % at 9.99 µM | 360,000 compounds, 0.096% hits | AID 602481; in the data active = inhibition above about 40%; inconclusive = no clear call, values can overlap the other calls
RecA splice inh: inhibitors of M. tuberculosis RecA intein splicing; P9WHJ3; cell-free RecA intein splicing, fluorescence; inhibition, % (test concentration not listed); 290,000 compounds, 0.75% hits; AID 2221; in the data active = inhibition above about 30%; inconclusive = no clear call, values can overlap the other calls;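 also: 0% = vehicle wells and 100% = reference inhibitor control wells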
Target sequence (P9WHJ3 whole entry, looked up, canonical isoform): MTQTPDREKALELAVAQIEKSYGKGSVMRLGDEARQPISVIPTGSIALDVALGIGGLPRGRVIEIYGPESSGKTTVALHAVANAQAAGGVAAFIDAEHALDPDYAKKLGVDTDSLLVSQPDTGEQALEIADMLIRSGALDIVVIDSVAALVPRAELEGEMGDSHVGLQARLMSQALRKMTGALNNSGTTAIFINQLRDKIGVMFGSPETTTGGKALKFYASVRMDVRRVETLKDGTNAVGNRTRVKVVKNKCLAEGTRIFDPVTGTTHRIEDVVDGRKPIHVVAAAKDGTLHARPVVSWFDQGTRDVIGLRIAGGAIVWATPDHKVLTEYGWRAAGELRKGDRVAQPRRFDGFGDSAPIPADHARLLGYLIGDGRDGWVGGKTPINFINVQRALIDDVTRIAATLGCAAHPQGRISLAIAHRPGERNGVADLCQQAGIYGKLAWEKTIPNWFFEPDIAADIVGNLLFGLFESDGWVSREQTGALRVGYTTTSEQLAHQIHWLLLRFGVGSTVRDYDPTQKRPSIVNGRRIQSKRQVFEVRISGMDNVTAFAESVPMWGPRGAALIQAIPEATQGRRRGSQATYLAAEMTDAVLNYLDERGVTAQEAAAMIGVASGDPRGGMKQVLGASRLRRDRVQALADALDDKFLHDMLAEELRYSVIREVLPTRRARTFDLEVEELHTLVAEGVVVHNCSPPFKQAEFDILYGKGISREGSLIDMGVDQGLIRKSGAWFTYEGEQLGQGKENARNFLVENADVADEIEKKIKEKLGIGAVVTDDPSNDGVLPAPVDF
Yp Topo-I inh: blocks Yersinia pestis topoisomerase I activity | 360,000 compounds, 0.064% hits | Y. pestis Topo-I cleavage product accumulation, plate reader | AID 504884 | activity, % at 10 µM; in the data active = activity above about 50%, passing the limit was not always enough; inconclusive = no clear call, values can overlap the other calls
CCHF vOTU inh: CCHFV vOTU protease inhibition. Pep-AMC fluorescence. inhibition, % at 11.5 µM. 370,000 compounds, 0.55% hits; in the data active = inhibition above about 30%; also: 0% = vehicle wells with enzyme and 100% = no enzyme wells
Mtb betalactam: beta-lactam sensitization of Mtb H37Rv. inhibition, % at 25 µM. M. tuberculosis H37Rv growth with meropenem, percent inhibition. 330,000 compounds, 0.27% hits; call rule not given here;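 also: growth measured after seven days incubation then overnight dye step; 0% = bacteria only wells and 100% = bacteria with antibiotic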
Active calls of the source: *; ? = inconclusive; . = no result given.

SMILES	BJeLR lethal	Mtb BioA inh	RecA splice inh	Yp Topo-I inh	CCHF vOTU inh	Mtb betalactam
C[C@H](CO)N1C[C@H](C)[C@H](CN(C)C(=O)Cc2cccnc2)Oc2ncc(/C=C/c3ccccc3)cc2C1=O	.	2	.	.	.	.
COc1ccccc1Oc1cc(C#N)c(C#N)cc1-n1nnc2ccccc21	5	-3	42*	-1	9	11
Cc1ccc(C(=O)Oc2ccc([N+](=O)[O-])cc2)cc1S(=O)(=O)N1CCCCCC1	-2	0	30*	16	2	4
Cc1cc(C)c(NC(=O)COC(=O)c2cccc3c2C(=O)c2ccccc2C3=O)c(C)c1	-6	.	3	2	4	0
Nc1cc2c3c(cccc3c1)C(=O)N(CCN1CCCC1)C2=O	38	4	-13	-1	2	5
O=C(C[C@@H]1CC[C@@H]2[C@H](COC[C@@H](O)CN2C(=O)c2ccc(F)cc2)O1)NCCCN1CCOCC1	.	-2	.	.	.	.
COc1cc(OC)c(C2=NOC(C(=O)NCc3cccs3)C2)cc1Cl (stereo unspecified)	63*	.	0	-8	-5	-5
O=C(C[C@@H]1CC[C@@H]2[C@H](COC[C@@H](O)CN2Cc2nccs2)O1)N1CCC(Cc2ccccc2)CC1	.	-1	.	.	.	.
O=C(O)COc1cccc(/C=C2/SC(=S)N(Cc3ccccc3)C2=O)c1	-11	-1	45*	10	28	3
COCCN(C(=O)COC(=O)c1cc2ccccc2cc1OC)c1c(N)n(Cc2ccccc2)c(=O)[nH]c1=O	-2	.	0	32	-41	-6
O=C(C[C@@H]1CC[C@H]2[C@@H](COC[C@H](O)CN2C(=O)c2ccccc2F)O1)N1CCOCC1	.	0	.	.	.	.
CCN(CC)c1ccc(S(=O)(=O)N2CCOCC2)cc1NC(=O)CSc1nncn1C	.	1	.	-10	35*	-6
S=C1Nc2ccccc2CS1	.	1	.	-7	-3	.
Cc1ccc(C(=O)c2cc([N+](=O)[O-])ccc2N2CCCCC2)c(C)c1	55*	.	15	17	-3	-1
COc1ccccc1N(CC(=O)NCCSc1ccccc1)S(=O)(=O)c1ccccc1	7	-1	8	57*	4	-16
CCCC#Cc1ccc2c(c1)O[C@@H](CN(C)C(=O)NC(C)C)[C@@H](C)CN([C@@H](C)CO)S2(=O)=O	.	0	.	.	.	.
COc1ccc(C(=O)N2C[C@@H]3[C@H](c4ccccc42)[C@H](CO)N3Cc2ccccc2)cc1	.	0	.	.	.	.
CCN(CC)S(=O)(=O)c1cc(NC(=O)CN2C(=O)NC3(CCCc4ccccc43)C2=O)ccc1C (stereo unspecified)	0	.	3	7	11	2
COC1=C(Nc2ccccc2)C(=O)c2ccccc2C1=O	2	.	8	1	15	11
Cc1cc(C)nc(NC(=O)/C=C/c2ccccc2Cl)n1	-4	.	8	-3	13	3
CC1=NNC(=O)C1C(c1cccc(O)c1)C(C#N)C#N (stereo unspecified)	-4	.	60*	-7	0	2
C[C@@H]1CN([C@H](C)CO)C(=O)c2cc(NC(=O)Nc3ccc(C(F)(F)F)cc3)ccc2O[C@@H](C)CCCCO[C@@H]1CN(C)Cc1ccc(Cl)c(Cl)c1	.	-4	.	.	.	.
Cc1ccc([C@H]2C(C(=O)O)=CC[C@@H](c3cccc(Cl)c3)N2S(=O)(=O)c2ccc(C)cc2)cc1	.	20	.	20	7	.
O=c1oc(-c2ccccc2)cc(Cl)c1Cl	23	-1	47*	5	0	87
CCc1ccc(CNC(=O)Cc2ccc(NC(=O)C3=C(C)OCCS3)cc2)cc1	53*	0	1	27	14	-1
SMILES	BJeLR lethal	Mtb BioA inh	RecA splice inh	Yp Topo-I inh	CCHF vOTU inh	Mtb betalactam
CC(=O)N1[C@H](CO)[C@H](c2ccccc2)[C@H]1CN(CC(C)C)C(=O)c1ccccn1	.	-3	.	.	.	.
Cc1ccc(C(=O)Nc2ncc([N+](=O)[O-])s2)cc1	13	0	25	-6	3	5
CC(=O)c1cccc(NC(=O)/C=C/c2ccc([N+](=O)[O-])s2)c1	63*	.	1	-28	5	.
O=S(=O)(Nc1cccc2cccnc12)c1ccccc1	74*	10	2	4	0	97
O=C(c1ccc2c3n(nc2c1)-c1ccccc1CO3)N1CCCCC1	60*	1	3	16	5	28
O=C(NCC[C@@H]1CC[C@@H](NS(=O)(=O)c2ccc(Cl)cc2)[C@H](CO)O1)c1ccccc1F	.	5	.	.	.	.
CN(CC(=O)Nc1ccc(F)cc1)C(=O)COC(=O)c1cccc(N(C)C)c1	.	-1	.	3	11	9
COCc1[nH]nc2c1C(c1ccccc1OC)C(C#N)=C(N)O2 (stereo unspecified)	3	.	62*	-3	-2	0
Cc1ccc(-n2nnnc2CCl)cc1	11	.	46*	9	-1	.
O=C1c2cccc3cc([N+](=O)[O-])cc(c23)C(=O)N1CCN1CCCC1	96*	0	-181	-15	9	.
Cc1ccc(S(=O)(=O)N[C@@H]2CC[C@@H](CC(=O)NCCCN(C)C)O[C@H]2CO)cc1	.	-2	.	.	.	.
O=C(CCCCCN1C(=O)c2cccc3cccc(c23)C1=O)NCc1cccnc1	80*	-2	0	1	-11	-12
CCOc1ccc2nc(NC(=O)c3ccoc3C)sc2c1	81*	-2	7	-24	11	49
COc1ccc(Cc2nc(-c3ccc(NC(=O)c4cccnc4)cc3)no2)cc1	90*	.	2	3	4	16
C=C1C(=O)O[C@@H]2C[C@@H](C)[C@@H]3C=CC(=O)[C@@]3(C)[C@@H](OC(=O)CC(=O)O[C@H]3[C@@H]4C(=C)C(=O)O[C@@H]4C[C@@H](C)[C@@H]4C=CC(=O)[C@]43C)[C@H]12	94*	-1	33*	4	5	100
CCC(=O)N1C[C@H](C)[C@@H](OC)CN(C)C(=O)c2ccc(NC(=O)c3cc(C)on3)cc2OC[C@@H]1C	.	-3	.	.	.	.
CC(C)c1ccc(C(C)NCCS(=O)(=O)c2ccc(Br)cc2)cc1 (stereo unspecified)	-3	1	5	30	35*	91
Cn1cnc(S(=O)(=O)N2C[C@@H](O)COC[C@@H]3O[C@H](CC(=O)N4CCN(c5ccccc5)CC4)CC[C@H]32)c1	.	-2	.	.	.	.
CC1=NN(c2nc(-c3ccc(Cl)cc3)cs2)C(=O)C1	6	.	26	-14	1	-2
O=C(CCCCCCCCCCC(=O)NCc1cccnc1)NCc1cccnc1	74*	.	1	-4	2	0
CC(=O)Nc1ccc(/C=N/Nc2nc3ccccc3[nH]2)cc1	67*	.	.	-31	17	3
C/C(CC(=O)Nc1ccccn1)=N\NC(=O)c1ccccc1	-9	.	11	.	.	0
COc1cc(C(=O)/C=C/c2cccnc2)c([N+](=O)[O-])cc1OC	55*	2	-2	6	11	99
Cn1cnc([N+](=O)[O-])c1Sc1ccc(Br)cc1	4	-2	25	6	7	97
